Reference: a collection of fitness landscapes (doi:10.1126/science.1257360)
Over roughly 140,000 sequences, “enrichment ratio after two sorts for PhoP signalling” has its median near 0; the highest 2% begin near 11. Only a selection was taken, and the highest values are over-represented in it overall.

B1: PhoQ; a variant is named by its letters at X, in order, P23837 (parent)
chain: MKKLLRLFFPLSLRVRFLLATAAVVLVLSLAYGMVALIGYSVSFDKTTFRLLRGESNLFYTLAKWENNKLHVELPENIDKQSPTMTLIYDENGQLLWAQRDVPWLMKMIQPDWLKSNGFHEIEADVNDTSLLLSGDHSIQQQLQEVREDDDDAEMTHSVAVNVYPATSRMPKLTIVVVDTIPVELKSSYMVWSWFIYVLSANLLLVIPLLWVAAWWSLRPIEALAKEVRELEEHNRELLNPATTRELTSLVRNLNRLLKSERERYDKYRTTLTDLTHSLKTPLXXLQXXLRSLRSEKMSVSDAEPVMLEQISRISQQIGYYLHRASMRGGTLLSRELHPVAPLLDNLTSALNKVYQRKGVNISLDISPEISFVGEQNDFVEVMGNVLDNACKYCLEFVEISARQTDEHLYIVVEDDGPGIPLSKREVIFDRGQRVDTLRPGQGVGLAVAREITEQYEGKIVAGESMLGGARMEVIFGRQHSAPKDE

Variants of: B1
Assay: enrichment ratio after two sorts for PhoP signalling (ratio (wild type AVST 3.29)); higher = more functional
Conditions: with PhoP (E. coli)

| Variant | enrichment ratio |
| --- | --- |
| RVHQ | ≤ 0.25 |
| YHNL | ≤ 0.25 |
| SHNI | 8.22 |
| NHNL | ≤ 0.25 |
| THNL | 12.7 |
| THNI | 14.1 |
| NHNI | ≤ 0.25 |
| YPKW | ≤ 0.25 |
| AGAF | 3.66 |
| TPRL | ≤ 0.25 |
| MTGI | 11.7 |
| AGFP | ≤ 0.25 |
| AGGI | 12.9 |
| ANGI | 22.1 |
| AIGI | 11.8 |
| AHGI | ≤ 0.25 |
| MTGD | ≤ 0.25 |
| VHGI | ≤ 0.25 |
| ANHA | ≤ 0.25 |
| YTGI | ≤ 0.25 |
| GNGI | ≤ 0.25 |
| GHGI | ≤ 0.25 |
| IIYR | ≤ 0.25 |
| DKAR | ≤ 0.25 |
| LMEW | ≤ 0.25 |
| VFIY | ≤ 0.25 |

| Variant | enrichment ratio |
| --- | --- |
| ATGS | 5.38 |
| KCGI | ≤ 0.25 |
| TSGI | 12.8 |
| MMGI | ≤ 0.25 |
| TMFP | ≤ 0.25 |
| KSGI | ≤ 0.25 |
| TMGI | 20.6 |
| ATGI | 13.1 |
| TTGI | 9.44 |
| MGHD | ≤ 0.25 |
| TSDS | 0.648 |
| FMNE | ≤ 0.25 |
| QEAQ | ≤ 0.25 |
| SRAQ | ≤ 0.25 |
| TEAQ | 28 |
| SLAQ | 3.9 |
| NEAQ | ≤ 0.25 |
| SEAQ | 13.7 |
| LILM | ≤ 0.25 |
| MPQI | ≤ 0.25 |
| IQHE | ≤ 0.25 |
| EPTW | ≤ 0.25 |
| NMAC | ≤ 0.25 |
| KMAC | ≤ 0.25 |
| CMAC | 23.4 |
| TMAC | 28.2 |

| Variant | enrichment ratio |
| --- | --- |
| SMTC | 8.15 |
| GMAC | ≤ 0.25 |
| SMPC | ≤ 0.25 |
| SMAC | 12.5 |
| NNAC | ≤ 0.25 |
| VQIW | ≤ 0.25 |
| NELI | ≤ 0.25 |
| MAEF | ≤ 0.25 |
| RVFY | ≤ 0.25 |
| SKNN | ≤ 0.25 |
| NLIQ | ≤ 0.25 |
| SALT | 11.2 |
| KALY | ≤ 0.25 |
| SAAT | 3.66 |
| CALN | 65 |
| QILN | ≤ 0.25 |
| SALK | 15.2 |
| SALY | 11.8 |
| SPLK | ≤ 0.25 |
| NALN | ≤ 0.25 |
| SAVT | 0.95 |
| NALY | ≤ 0.25 |
| KYLK | ≤ 0.25 |
| AFGW | ≤ 0.25 |
| DHYR | ≤ 0.25 |
| VAYT | ≤ 0.25 |

| Variant | enrichment ratio |
| --- | --- |
| QIHG | 2.32 |
| YSRD | ≤ 0.25 |
| NFVV | ≤ 0.25 |
| SALS | 11.5 |
| SALN | 11.9 |
| SAMG | 5.01 |
| SAMK | 17.9 |
| SALA | 5.84 |
| SAPA | ≤ 0.25 |
| KALN | ≤ 0.25 |
| SAMS | 7.54 |
| SACN | 9.88 |
| SYEW | ≤ 0.25 |
| PEIY | ≤ 0.25 |
| VINR | ≤ 0.25 |
| ELMR | ≤ 0.25 |
| DFTI | ≤ 0.25 |
| SPMM | ≤ 0.25 |
| FQMM | 5.91 |
| TQMM | 57.7 |
| LCMM | 26.9 |
| SEMM | 32.5 |
| LCWM | ≤ 0.25 |
| SYMM | 0.307 |
| KFMM | ≤ 0.25 |
| SRMM | 1.64 |

| Variant | enrichment ratio |
| --- | --- |
| NQMM | ≤ 0.25 |
| SIMM | 1.49 |
| SAMM | 12.7 |
| PFQY | ≤ 0.25 |
| GAKN | ≤ 0.25 |
| FYYW | ≤ 0.25 |
| FFHN | ≤ 0.25 |
| SYFV | ≤ 0.25 |
| WNTR | ≤ 0.25 |
| WKFY | ≤ 0.25 |
| EDEV | ≤ 0.25 |
| TFAW | ≤ 0.25 |
| HTHM | ≤ 0.25 |
| YRCS | ≤ 0.25 |
| RLLR | ≤ 0.25 |
| SSMM | 19.1 |
| RGMM | ≤ 0.25 |
| STMM | 18.6 |
| YAMM | 3.27 |
| YYMM | ≤ 0.25 |
| YTMM | 11.8 |
| SQMM | 3.97 |
| KYMM | ≤ 0.25 |
| NGMM | ≤ 0.25 |
| TGMM | 16 |
| SWMM | ≤ 0.25 |

| Variant | enrichment ratio |
| --- | --- |
| APTA | ≤ 0.25 |
| HDAK | ≤ 0.25 |
| NSKR | ≤ 0.25 |
| FYPF | ≤ 0.25 |
| SSWP | ≤ 0.25 |
| IRWL | ≤ 0.25 |
| QACS | ≤ 0.25 |
| PGDN | ≤ 0.25 |
| GRMN | ≤ 0.25 |
| NMLY | ≤ 0.25 |
| GGMM | ≤ 0.25 |
| SHMM | 2.18 |
| NIMM | 16 |
| MTMM | 59.5 |
| FTMM | 12.1 |
| THMM | 17.6 |
| NHMM | ≤ 0.25 |
| YHMM | ≤ 0.25 |
| MMMM | ≤ 0.25 |
| FSMM | 4.33 |
| WIMM | ≤ 0.25 |
| QPMM | ≤ 0.25 |
| PMCS | ≤ 0.25 |
